Assays:
Assay in all cases: yeast three-hybrid, YBZ-1, SC-Leu-His + 0.5 mM 3-AT, 4 days
Conditions in all cases: tags: N-Gal4 AD-HA kept; label: inside an RPR1-promoter hybrid RNA with tandem MS2 sites; ssRNA
PUM1 PUF domain R3-GYV = PUM1 PUF domain R3-GYV (Homo sapiens, UniProt Q14671 828-1176, C935G;R936Y;Q939V)
Summary of the method: (§1)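 Each repeat of the Pumilio-1 PUF domain was randomized at its three base-contacting residues, and these libraries were co-expressed from a centromeric plasmid with matching RNA elements in strain YBZ-1. After four days on SC-Leu (input) or SC-Leu-His + 0.5 mM 3-AT (selection), the repeat regions were PCR-amplified and Illumina-sequenced. The interaction score compares variant frequency between input and selection as a log change, computed in log2 with a pseudocount of 1 for absent variants.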

PUM1 PUF domain R6-MFS = target: T1, PUM1 PUF domain R6-MFS (Homo sapiens, UniProt Q14671 828-1176, N1043M;Y1044F;Q1047S)
T1 sequence: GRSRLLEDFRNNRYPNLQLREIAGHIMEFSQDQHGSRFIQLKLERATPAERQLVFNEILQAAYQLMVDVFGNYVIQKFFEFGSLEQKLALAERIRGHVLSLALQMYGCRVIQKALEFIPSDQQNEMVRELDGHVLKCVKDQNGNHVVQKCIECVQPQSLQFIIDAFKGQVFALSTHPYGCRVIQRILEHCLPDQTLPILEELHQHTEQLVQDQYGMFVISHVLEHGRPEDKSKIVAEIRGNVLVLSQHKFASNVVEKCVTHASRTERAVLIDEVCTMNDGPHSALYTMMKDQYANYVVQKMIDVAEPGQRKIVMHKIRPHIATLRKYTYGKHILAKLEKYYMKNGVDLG
Summary of the method: as §1

PUM1 PUF domain R8-HYR = PUM1 PUF domain R8-HYR (Homo sapiens, UniProt Q14671 828-1176, N1122H;Q1126R)
Summary of the method: as §1

PUM1 PUF domain R8-KWV = PUM1 PUF domain R8-KWV (Homo sapiens, UniProt Q14671 828-1176, N1122K;Y1123W;Q1126V)
Summary of the method: as §1

PUM1 PUF domain R4-APN = PUM1 PUF domain R4-APN (Homo sapiens, UniProt Q14671 828-1176, N971A;H972P;Q975N)
Summary of the method: as §1

PUM1 PUF domain R7-RCK = PUM1 PUF domain R7-RCK (Homo sapiens, UniProt Q14671 828-1176, S1079R;N1080C;E1083K)
Summary of the method: as §1

PUM1 PUF domain R5-RPC = PUM1 PUF domain R5-RPC (Homo sapiens, UniProt Q14671 828-1176, C1007R;R1008P;Q1011C)
Summary of the method: as §1

PUM1 PUF domain R1-KMR = PUM1 PUF domain R1-KMR (Homo sapiens, UniProt Q14671 828-1176, S863K;R864M;Q867R)
Summary of the method: as §1

PUM1 PUF domain R4-WFS = PUM1 PUF domain R4-WFS (Homo sapiens, UniProt Q14671 828-1176, N971W;H972F;Q975S)
Summary of the method: as §1

PUM1 PUF domain R4-GNH = PUM1 PUF domain R4-GNH (Homo sapiens, UniProt Q14671 828-1176, N971G;H972N;Q975H)
Summary of the method: as §1

GGCUAGAACUAGUGGAUCCCCCGGCGCCCGGCGGCUCGAGCCCGGGUAAGUGUAAAUAGUCUGCAUGCCGCCGGGCGCCAUGCCUGCAGGUCGACUCUAGAAAACAUG
binding signal (PUM1 PUF domain R3-GYV): 3.26 log2 enrichment (interaction score) | binding signal (PUM1 PUF domain R6-MFS): 3 log2 enrichment (interaction score) | binding signal (PUM1 PUF domain R8-HYR): 2.29 log2 enrichment (interaction score) | binding signal (PUM1 PUF domain R8-KWV): 5.94 log2 enrichment (interaction score) | binding signal (PUM1 PUF domain R4-APN): 4.29 log2 enrichment (interaction score)

GGCUAGAACUAGUGGAUCCCCCGGCGCCCGGCGGCUCGAGCCCGGGUAAGUCUAAAUAGUCUGCAUGCCGCCGGGCGCCAUGCCUGCAGGUCGACUCUAGAAAACAUG
binding signal (PUM1 PUF domain R7-RCK): 4.15 log2 enrichment (interaction score)

GGCUAGAACUAGUGGAUCCCCCGGCGCCCGGCGGCUCGAGCCCGGGUAAGUAUAAAUAGUCUGCAUGCCGCCGGGCGCCAUGCCUGCAGGUCGACUCUAGAAAACAUG
binding signal (PUM1 PUF domain R7-RCK): 2.31 log2 enrichment (interaction score)

GGCUAGAACUAGUGGAUCCCCCGGCGCCCGGCGGCUCGAGCCCGGGUAAGUGUUAAUAGUCUGCAUGCCGCCGGGCGCCAUGCCUGCAGGUCGACUCUAGAAAACAUG
binding signal (PUM1 PUF domain R5-RPC): 2.17 log2 enrichment (interaction score)

GGCUAGAACUAGUGGAUCCCCCGGCGCCCGGCGGCUCGAGCCCGGGUAAGUGUAAAUUGUCUGCAUGCCGCCGGGCGCCAUGCCUGCAGGUCGACUCUAGAAAACAUG
binding signal (PUM1 PUF domain R1-KMR): 6.29 log2 enrichment (interaction score)

GGCUAGAACUAGUGGAUCCCCCGGCGCCCGGCGGCUCGAGCCCGGGUAAGUGUAUAUAGUCUGCAUGCCGCCGGGCGCCAUGCCUGCAGGUCGACUCUAGAAAACAUG
binding signal (PUM1 PUF domain R4-WFS): 3.06 log2 enrichment (interaction score) | binding signal (PUM1 PUF domain R4-GNH): 3.07 log2 enrichment (interaction score)

GGCUAGAACUAGUGGAUCCCCCGGCGCCCGGCGGCUCGAGCCCGGGUAAGUGUACAUAGUCUGCAUGCCGCCGGGCGCCAUGCCUGCAGGUCGACUCUAGAAAACAUG
binding signal (PUM1 PUF domain R4-APN): 1.7 log2 enrichment (interaction score)

GGCUAGAACUAGUGGAUCCCCCGGCGCCCGGCGGCUCGAGCCCGGGUAAGCGUAAAUAGUCUGCAUGCCGCCGGGCGCCAUGCCUGCAGGUCGACUCUAGAAAACAUG
binding signal (PUM1 PUF domain R8-KWV): 5.88 log2 enrichment (interaction score)

GGCUAGAACUAGUGGAUCCCCCGGCGCCCGGCGGCUCGAGCCCGGGUAAGUGUCAAUAGUCUGCAUGCCGCCGGGCGCCAUGCCUGCAGGUCGACUCUAGAAAACAUG
binding signal (PUM1 PUF domain R5-RPC): 1.49 log2 enrichment (interaction score)

Source: article PMC8384837, “Expanding the binding specificity for RNA recognition by a PUF domain”
